Test results as given in PMC11062922 (Nature Chemical Biology, 2023).
pEC50, pKd: −log10 of the molar value. Where two headings read alike, the source gives them in different places.

Columns and labels:
Design in all cases: species or system human, MV4-11 + K-562 + COLO205 + SK-N-BE2 + OVCAR-8
[1] = test system: CAMK2D; settings: read-out: apparent Kd, compound concentrations: 100 nM and 1000 nM (sheet 'Samples'), n = 1
[2] = test system: MAPK1; settings: read-out: apparent Kd, compound concentrations: 100 nM and 1000 nM (sheet 'Samples'), n = 1
[3] = test system: MERTK; settings: read-out: apparent Kd, n = 1
[4] = test system: IRAK1; settings: read-out: apparent Kd, n = 1
[5] = test system: TBK1; settings: read-out: apparent Kd, n = 1
[6] = test system: EPHB6; settings: read-out: apparent Kd, n = 1
[7] = test system: PIM1; settings: read-out: apparent Kd, n = 1
[8] = test system: PRKX;PRKY; settings: read-out: apparent Kd, n = 1
[9] = test system: PAK4; settings: compound concentrations:0.3nM, 1nM, 3nM, 10nM, 30nM, 100nM, 300nM, by the legend:Standard error of the EC50 estimation as provided by the drc package.; for pKd: read-out: apparent Kd
[10] = test system: PKN3; settings: compound concentrations:0.3nM, 1nM, 3nM, 10nM, 30nM, 100nM, 300nM, by the legend:Standard error of the EC50 estimation as provided by the drc package.; for pKd: read-out: apparent Kd
[11] = test system: STRADA; settings: read-out: apparent Kd, n = 1
[12] = test system: SYK; settings: read-out: apparent Kd, n = 1
[13] = test system: CSNK1G1; settings: read-out: apparent Kd; compound concentrations: 100 nM and 1000 nM (sheet 'Samples'), CATDS: 5.3431605837735603E-3; n = 1
[14] = test system: MAP2K5; settings: read-out: apparent Kd, n = 1
[15] = test system: MAPK11; settings: read-out: apparent Kd, compound concentrations: 100 nM and 1000 nM (sheet 'Samples'), n = 1
[16] = test system: NQO1; settings: read-out: apparent Kd; compound concentrations: 100 nM and 1000 nM (sheet 'Samples'), CATDS: 3.59016343581718E-3; n = 1
[17] = test system: PRKCI; settings: read-out: apparent Kd; compound concentrations: 100 nM and 1000 nM (sheet 'Samples'), CATDS: 3.8239218597995801E-3; n = 1
[18] = test system: RPS6KA5; settings: read-out: apparent Kd; compound concentrations: 100 nM and 1000 nM (sheet 'Samples'), CATDS: 4.7822949231481997E-3; n = 1
[19] = test system: TAOK1; settings: read-out: apparent Kd, n = 1
[20] = compound concentrations:100 nM and 1000 nM (sheet 'Samples')
[21] = 1000nM,R2:0.97831665287894598,slope:1.2194506521172099,EC50 Standard Error
[22] = 1000nM,R2:0.90981556238152395,slope:1.4029304179145099,EC50 Standard Error
[23] = 1000nM,R2:0.98802455290270397,slope:1.1906156337481999,EC50 Standard Error
[24] = 1000nM,R2:0.96781137417830099,slope:0.58987671625518001,EC50 Standard Error
[25] = 1000nM,R2:0.99888452271644701,slope:1.2700915856501001,EC50 Standard Error
[26] = 1000nM,R2:0.95736535454590599,slope:1.35169947345033,EC50 Standard Error
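Throughout, for pEC50: competition pulldown with Kinobeads ε in cell lysates, inhibitor preincubated 45 min at 4 °C, bound kinases quantified by LC–MS/MS against DMSO control.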
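Throughout, for pKd: competition pulldown with Kinobeads ε in cell lysates, inhibitor preincubated 45 min at 4 °C, bound kinases quantified by LC–MS/MS against DMSO control.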

Cc1ccc(Nc2ccnc(Nc3ccc4c(c3)CS(=O)(=O)C4)n2)cc1O.Cl [GW579362A]
potency estimated from few doses ([1]; CATDS: 4.2472769063291602E-2): 0.502 µM
potency estimated from few doses ([2]; CATDS: 2.9087751414108801E-2): 1.35 µM

CN(c1ccc(NC(=O)N2CCN(CCCN3CCOCC3)CC2)cc1)c1ccnc(Nc2ccc(CS(C)(=O)=O)cc2)n1.Cl [GW830899A]
potency estimated from few doses ([1]; CATDS: 3.7668858732559402E-2): 0.43 µM
potency estimated from few doses ([2]; CATDS: 2.6373806441713499E-2): 0.807 µM

NCCNS(=O)(=O)c1ccc(-c2ccnc3[nH]ccc23)cc1 [GSK977617A]
potency estimated from few doses [3, 20]: 1.44 µM

CNC(=O)c1ccccc1Nc1nc(Nc2ccc(N3CCOCC3)cc2)ncc1Cl.Cl [GSK1576028A]
potency estimated from few doses [4, 20]: 1.02 µM
potency estimated from few doses [5, 20]: 0.395 µM

O=C1N=C(NCCc2ccc(Cl)cc2)S/C1=C\c1ccc2ncccc2c1 [RO4498479-000]
potency estimated from few doses ([6]; compound concentrations: 100 nM and 1000 nM (sheet 'Samples'), CATDS: 6.9765900844718596E-3): 1.66 µM
potency estimated from few doses ([7]; compound concentrations: 100 nM and 1000 nM (sheet 'Samples'), CATDS: 9.1477666322176705E-3): 0.691 µM

CCn1c(-c2nonc2N)nc2c(C#CC(C)(C)O)nc(OCCNC)cc21.Cl [GSK949675A]
potency estimated from few doses [8, 20]: 0.355 µM
pEC50 [9, 21]: 6.50
pKd [9, 21]: 6.66
pEC50 [10, 22]: 7.05
pKd [10, 22]: 7.05

Cc1cccc(Nc2nc(N[C@H]3CCCC[C@H]3N)ncc2C(N)=O)c1.Cl [GSK986310C]
potency estimated from few doses [11, 20]: 2.12 µM
potency estimated from few doses [12, 20]: 0.0797 µM
pEC50 [9, 23]: 6.87
pKd [9, 23]: 7.18

Cn1ncc2c(N)ncnc21 [SKF-18267]
potency estimated from few doses ([1]; CATDS: 7.0756718203265796E-3): 0.441 µM
potency estimated from few doses [13]: 0.716 µM
potency estimated from few doses ([6]; compound concentrations: 100 nM and 1000 nM (sheet 'Samples'), CATDS: 4.7916385769682596E-3): 0.887 µM
potency estimated from few doses ([4]; compound concentrations: 100 nM and 1000 nM (sheet 'Samples'), CATDS: 3.5689080514204499E-3): 1.83 µM
potency estimated from few doses ([14]; compound concentrations: 100 nM and 1000 nM (sheet 'Samples'), CATDS: 4.1093022417344298E-3): 1.25 µM
potency estimated from few doses ([15]; CATDS: 4.4454363185357799E-3): 1.04 µM
potency estimated from few doses ([2]; CATDS: 4.58474987436945E-3): 0.974 µM
potency estimated from few doses ([3]; compound concentrations: 100 nM and 1000 nM (sheet 'Samples'), CATDS: 9.2588510560485896E-3): 0.294 µM
potency estimated from few doses [16]: 1.8 µM
potency estimated from few doses ([7]; compound concentrations: 100 nM and 1000 nM (sheet 'Samples'), CATDS: 7.3887725324269602E-3): 0.412 µM
potency estimated from few doses [17]: 1.5 µM
potency estimated from few doses [18]: 0.891 µM
potency estimated from few doses ([11]; compound concentrations: 100 nM and 1000 nM (sheet 'Samples'), CATDS: 3.7902262633519698E-3): 1.54 µM
potency estimated from few doses ([12]; compound concentrations: 100 nM and 1000 nM (sheet 'Samples'), CATDS: 5.7016392995471003E-3): 0.635 µM
potency estimated from few doses ([19]; compound concentrations: 100 nM and 1000 nM (sheet 'Samples'), CATDS: 4.9523162341794302E-3): 0.83 µM
potency estimated from few doses ([5]; compound concentrations: 100 nM and 1000 nM (sheet 'Samples'), CATDS: 5.0307170658674197E-3): 0.804 µM

COc1cccc2c(-c3ccncc3)c(-c3ccc(F)cc3)nn12 [GW468513X]
potency estimated from few doses ([15]; CATDS: 3.7828559303077401E-2): 1.64 µM

O=C1NC(=O)C(N2CCc3ccccc32)=C1c1ccccc1Cl [SB-373598]
potency estimated from few doses [6, 20]: 0.615 µM
potency estimated from few doses [3, 20]: 1.85 µM
potency estimated from few doses [7, 20]: 0.923 µM

Fc1ccc(-c2c(-c3ccncc3)[nH]c3cccnc23)cc1 [RO1153853-000]
potency estimated from few doses ([15]; CATDS: 6.1294477906433602E-2): 0.838 µM

CN1C[C@@H]2Cn3c(c(C4=C(c5cn(C)c6ccccc56)C(=O)NC4=O)c4ccccc43)C[C@H]2C1.Cl [RO0320234-001]
potency estimated from few doses [6, 20]: 1.96 µM
potency estimated from few doses [19, 20]: 1.35 µM

Clc1cc(Cl)cc(Nc2ccnc(Nc3cc(Cl)cc(Cl)c3)n2)c1 [GSK175726A]
potency estimated from few doses ([6]; compound concentrations: 100 nM and 1000 nM (sheet 'Samples'), CATDS: 8.5475708332426303E-3): 1.63 µM

CCn1c(-c2nonc2N)nc2c(C#CC(C)(C)O)nc(OCCN)cc21.CCn1c(-c2nonc2N)nc2c(C#CC(C)(C)O)nc(OCCN)cc21.Cl.Cl [GSK902056A]
pEC50 [9, 24]: 5.28
pKd [9, 24]: 5.31
pEC50 [10, 25]: 7.99
pKd [10, 25]: 7.99

CCOC(=O)N1CCC(n2cnc(-c3ccc(F)cc3)c2-c2ccnc(N)n2)CC1 [SB-219952]
potency estimated from few doses ([3]; compound concentrations: 100 nM and 1000 nM (sheet 'Samples'), CATDS: 8.4469178777721397E-3): 1.41 µM

COc1ccc(Nc2ncc(C#N)c(Nc3ccccc3C(N)=O)n2)cc1N1CCN(C)CC1.Cl [GSK1558669A]
potency estimated from few doses ([4]; compound concentrations: 100 nM and 1000 nM (sheet 'Samples'), CATDS: 7.7027436488320998E-3): 0.467 µM
potency estimated from few doses ([14]; compound concentrations: 100 nM and 1000 nM (sheet 'Samples'), CATDS: 8.5242635319968205E-3): 0.318 µM
potency estimated from few doses ([12]; compound concentrations: 100 nM and 1000 nM (sheet 'Samples'), CATDS: 6.16985372159695E-3): 1.44 µM
potency estimated from few doses ([5]; compound concentrations: 100 nM and 1000 nM (sheet 'Samples'), CATDS: 1.0324038658374401E-2): 0.172 µM

CN(c1ccc(NC(=O)Nc2cccc(Cl)c2)cc1)c1ccnc(N)n1.Cl [GW830707A]
potency estimated from few doses ([8]; compound concentrations: 100 nM and 1000 nM (sheet 'Samples'), CATDS: 1.5379195282256401E-2): 0.134 µM

Cl.NCc1ccc(-c2nc(-c3ccc(Cl)c(O)c3)c(-c3ccncc3)[nH]2)cc1 [SB-476429-A]
pEC50 [10, 26]: 7.42
pKd [10, 26]: 7.42

Cc1cccc(Nc2nc(N[C@H]3CCNC3)ncc2C(N)=O)c1.Cl [GSK2197149A]
potency estimated from few doses [14, 20]: 1.17 µM
